The full ranking holds about 5,300 compounds; the median of “PER2::LUC luminescence relative to vehicle control” is about 0.96, and the highest 2% start at about 1.3. What follows is part of a selection rich in the highest values, with near analogues and random picks from the rest.
System: mPer2Luc MEF
Assay: PER2::LUC luminescence relative to vehicle control (fold of vehicle); higher = higher PER2::LUC reporter signal
Details: 10 µM
Procedure, shortened: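 In 384-well plates, ~3000 mPer2Luc reporter mouse embryonic fibroblasts per well were cultured in DMEM with 10% FBS at 37 °C and 5% CO2 for 48 h before compounds from commercial libraries were added at 10 μM. ONE-Glo luciferase readings were taken 24 h and 30 h after treatment. Each value is PER2::LUC luminescence given as fold of vehicle control.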

| Structure (SMILES) | PER2::LUC luminescence (time after treatment 24 h) | PER2::LUC luminescence (time after treatment 30 h) |
| --- | --- | --- |
| C/C1=C\CC(C)(C)/C=C/C(=O)/C(C)=C/CC1 | 1.08 | 1.06 |
| O=C(O)c1c[nH]c(=O)cn1 | 1.08 | 0.999 |
| O=C1c2ccccc2-n2c1nc1ccccc1c2=O | 0.998 | 0.885 |
| CC1(C)CCC(C)(C)c2cc(C(=O)Nc3ccc(C(=O)O)cc3)ccc21 | 1.64 | 1.67 |
| Cc1noc(-c2ccc(-c3ccc(CC(=O)O)cc3)cc2)c1NC(=O)OC(C)c1ccccc1Cl (stereo unspecified) | 1.1 | 1.12 |
| O=C(OCc1ccccc1)c1ccccc1 | 1.05 | 1.03 |
| CNC(=O)c1cc(Oc2ccc(NC(=O)c3cccc(C(F)(F)F)c3)cc2)ccn1 | 1.15 | 1.14 |
| CCOc1ccc(C(Nc2ccccn2)c2ccc3ccc(C)nc3c2O)cc1C (stereo unspecified) | 1.13 | 1.13 |
| O=S(=O)(O)c1cc(N=C=S)ccc1/C=C/c1ccc(N=C=S)cc1S(=O)(=O)O | 0.832 | 0.684 |
| O=C(O)CCc1c(C(=O)O)[nH]c2cc(Cl)cc(Cl)c12 | 1.03 | 0.901 |
| O=C1NC(=O)/C(=C/c2cccc(C(F)(F)F)c2)S1 | 1.02 | 1.06 |
| Cc1c(OCC(F)(F)F)ccnc1C[S+]([O-])c1nc2ccccc2[nH]1 (stereo unspecified) | 1.17 | 1.67 |
| COc1ccc(CNc2nc(NCc3ccc(OC)cc3)c3ncn(C(C)C)c3n2)cc1 | 0.991 | 1.22 |
| N#Cc1cc(-c2ccnc(Nc3ccc(N4CCOCC4)cc3)n2)ccc1OC1CCOCC1 | 0.507 | 0.584 |
| NC(=O)c1cccc2ncc(-c3ccc(Cl)cc3)nc12 | 1.12 | 1.16 |
| CC1=C(/C=C/C(C)=C\C=C\C(C)=C\C(=O)O)C(C)(C)CCC1 | 2.08 | 1.87 |
| Cc1cc(NC(=O)Nc2ccc3c(ccn3C)c2)sn1 | 1.59 | 1.52 |
| COc1ccccc1-c1coc2cc(O)ccc2c1=O | 1.14 | 1.04 |
| CCOc1ccc(Oc2ccc(OCc3cc(F)ccc3F)cc2)c(N)c1 | 1.03 | 0.887 |
| O=C(/C=C/c1ccc(O)c(O)c1)O[C@@H]1C[C@](O)(C(=O)O)C[C@@H](O)[C@H]1O | 1.8 | 1.28 |
| C=CC(C)(C)c1cc(/C=C\C(=O)c2ccc(O)cc2)c(OC)cc1O | 0.553 | 0.862 |
| CC(=O)Nc1ccccc1 | 0.881 | 1.21 |
| NCCCC[C@H](NC(=O)[C@@H]1CCCN1C(=O)[C@@H]1CSSC[C@H](N)C(=O)N[C@@H](Cc2ccccc2)C(=O)N[C@@H](Cc2ccccc2)C(=O)N[C@@H](CCC(N)=O)C(=O)N[C@@H](CC(N)=O)C(=O)N1)C(=O)NCC(N)=O | 1.08 | 1.13 |
| O=c1cc(-c2ccc(O)cc2)oc2cc(O)c([C@@H]3O[C@H](CO)[C@@H](O)[C@H](O)[C@H]3O)c(O)c12 | 0.972 | 0.983 |
| COc1cc(O)c2c(=O)c(O)c(-c3ccccc3)oc2c1 | 0.99 | 1.06 |
| CCCCCCCCCCCCCC[C@@H](O)[C@@H](O)[C@@H](CO)NC(C)=O | 1.07 | 1.04 |
| O=C(Nc1ccccc1)c1ccccc1O | 1.27 | 1.08 |
| C[C@H](CCC(=O)NCC(=O)NCCS(=O)(=O)O)[C@H]1CC[C@H]2[C@@H]3[C@H](O)C[C@@H]4C[C@H](O)CC[C@]4(C)[C@H]3C[C@H](O)[C@]12C | 0.886 | 0.904 |

Source: the supplement of paper PMC9334596
